Results filed as inconclusive are left out. Activity calls are given as the source filed them. Unless noted, calls follow the shape of the dose curve; as a rule, active = well fitted curve in the direction sought with a large enough effect in the repeat runs; inconclusive = weak or mixed curves; inactive = no such curve, though single readings can be large; an effect the other way counts as inactive or inconclusive.
Key:
[1] = qHTS assay for small molecule agonists of the p53 signaling pathway (AID 651631; calls by dose curve; also: nearly all actives have a fitted effect of over 15% in size)
Summary of the method: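 Agonist mode screen using a stably integrated beta-lactamase gene under p53 response elements in HCT-116 cells. Compound exposure lasts 16 h at 37 °C; fluorescence intensity is measured following 2 h FRET substrate loading.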

[2] = qHTS assay for small molecules that induce genotoxicity in human embryonic kidney cells expressing luciferase-tagged ATAD5 (AID 651632); also: nearly all actives have a fitted effect of over 15% in size
Summary of the method: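 A rise in luciferase signal from ATAD5-tagged HEK293T cells marks genetic stress. Cells were exposed to compounds for 16 hr at 37C, 5% CO2, then luciferase was quantified after a 30 min room-temperature incubation with Amplite.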

[3] = qHTS assay for small molecule agonists of the p53 signaling pathway - cell viability (AID 651633; calls by dose curve;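 also: p53RE-bla HCT reporter cells with a stable beta-lactamase p53 reporter; nearly all actives have a fitted effect of over 30% in size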)
Summary of the method: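 p53RE-bla cells, seeded at 4,000 per well and rested 5 h at 37 C/5% CO2, received compounds in DMSO for 16 h at 37 C. CellTiter-Glo was then added, and luminescence was read after 30 min at room temperature to gauge cytotoxicity.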

[4] = qHTS assay for small molecules that induce genotoxicity in human embryonic kidney cells expressing luciferase-tagged ATAD5 - cell viability (AID 651634; calls by dose curve; also: nearly all actives have a fitted effect of over 25% in size)
Summary of the method: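 Cytotoxicity counter-readout: after 15.5 hr compound treatment at 37C, live-cell protease activity in ATAD5-luciferase HEK293T cells measured by CellTiter-Fluor fluorescence, 30 min development at 37C.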

[5] = qHTS assay for small molecule disruptors of the mitochondrial membrane potential - cell viability (AID 720634; calls by dose curve;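 also: human HepG2 liver cancer cells; nearly all actives have a fitted effect of over 20% in size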)
Summary of the method: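 Cytotoxicity was quantified from ATP content by CellTiter-Glo luminescence in the same wells as the MMP dye read-out. HepG2 (2,000 cells/well) were plated overnight and exposed to compounds for 1 hr at 37 C.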

[6] = qHTS assay for small molecule disruptors of the mitochondrial membrane potential (AID 720635); also: potency is read from the fitted curve at half-maximal effect
Summary of the method: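 HepG2 cells (2,000/well) attached overnight at 37C, then took compound for 1 hr at 37C, 5% CO2. Mito-MPS dye was added for 30 min; fluorescence was read at 490/535 nm (monomers) and 540/590 nm (aggregates).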

[7] = qHTS assay to test for compound auto fluorescence at 590 nm (red) in HepG2 cells (AID 720674)
Summary of the method: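 Rose Bengal sodium served as the red fluorophore standard. HepG2 monolayers (overnight attachment, MEM with 10% FBS) were exposed to test compounds for 1 hr at 37 C and read at Ex 540/Em 590 nm.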

[8] = qHTS assay to test for compound auto fluorescence at 535 nm (green) in HepG2 cells (AID 720675)
[9] = qHTS assay to test for compound auto fluorescence at 460 nm (blue) in HEK293 cells (AID 720678)
Summary of the method: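 Cells were seeded and left to adhere for 4-5 hr at 37C. Compounds were then pin-transferred. After an overnight incubation at 37C under 5% CO2, intrinsic fluorescence at 405/460 nm was measured and referenced to triamterene.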

[10] = qHTS assay to test for compound auto fluorescence at 590 nm (red) in HEK293 cells (AID 720679)
Summary of the method: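 Each well held 2,000 HEK293 cells in medium containing 10% dialyzed FBS. Following 4-5 hr attachment at 37C, 23 nL test compound or DMSO was added; plates sat overnight, and red fluorescence (540/590nm) was recorded.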

[11] = qHTS assay to test for compound auto fluorescence at 535 nm (green) in HEK293 cells (AID 720680)
[12] = qHTS assay to test for compound auto fluorescence at 460 nm (blue) in HEK293 cell free culture (AID 720681)
Summary of the method: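 Test compounds were pinned into cell-free culture medium (DMEM with 10% FBS) and fluorescence was read directly at Ex/Em 405/460 nm. Signals were expressed as fluorescence equivalents of triamterene, with DMSO vehicle as control.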

[13] = qHTS assay to test for compound auto fluorescence at 535 nm (green) in HEK293 cell free culture (AID 720682)
Summary of the method: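 No cells present: wells hold DMEM supplemented with 10% FBS, into which compound or vehicle is pinned. Green emission is then recorded (485 nm excitation, 535 nm emission) and scaled to fluorescein.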

[14] = qHTS assay to test for compound auto fluorescence at 590 nm (red) in HEK293 cell free culture (AID 720683)
Summary of the method: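 Tox21 10K library compounds were pinned into cell-free DMEM with 10% FBS and fluorescence was read at excitation 540 nm. Activity is expressed as Rose Bengal sodium equivalency.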

[15] = qHTS assay to test for compound auto fluorescence at 590 nm (red) in HepG2 cell free culture (AID 720684)
Summary of the method: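 Readout: intrinsic compound fluorescence at 590 nm emission after 540 nm excitation, scaled to Rose Bengal sodium. Matrix was cell-free MEM with 10% FBS; DMSO vehicle wells served as control.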

[16] = qHTS assay to test for compound auto fluorescence at 460 nm (blue) in HepG2 cell free culture (AID 720685)
Summary of the method: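 Cell-free plates of MEM plus 10% FBS received 23 nL compound or DMSO vehicle; blue-channel (405/460 nm) intensity scored against triamterene as reference fluorophore.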

[17] = qHTS assay to test for compound auto fluorescence at 535 nm (green) in HepG2 cell free culture (AID 720686)
[18] = qHTS assay to test for compound auto fluorescence at 460 nm (blue) in HepG2 cells (AID 720687)
Summary of the method: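 Cells (2,000/well in MEM with 10% FBS) attached overnight at 37 C, then were exposed to compound or DMSO for 1 hr at 37 C, 5% CO2. Fluorescence read at Ex/Em 405/460 nm, expressed as triamterene-equivalent signal.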

[19] = molecular target: Glucocorticoid receptor (Homo sapiens) (UniProt P04150); assay: qHTS assay to identify small molecule agonists of the glucocorticoid receptor (GR) signaling pathway (AID 720691; active = well fitted activation curve with a large enough effect in the signal ratio in the repeat runs, not every such curve was filed as active; the % refers to the signal ratio); settings: GR-bla HeLa, beta-lactamase reporter ratio, 18 h; activation: at 62.4 µM (top of the series) unless noted
Summary of the method: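 Agonist-mode qHTS in HeLa cells stably expressing a glucocorticoid-response-element beta-lactamase reporter. Fluorescence intensity read with FRET substrate (2 h, room temperature) after 18 h compound treatment at 37 C.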

[20] = molecular target: Glucocorticoid receptor (Homo sapiens) (UniProt P04150); assay: qHTS assay to identify small molecule antagonists of the glucocorticoid receptor (GR) signaling pathway (AID 720692; active = well fitted inhibition curve with a large enough effect in the signal ratio in the repeat runs, not every such curve was filed as active; the % refers to the signal ratio)
Summary of the method: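 Inhibition of dexamethasone-driven (5 nM final) beta-lactamase expression was measured in GRE-reporter HeLa cells over 18 h at 37C. Fluorescence was read after 2 h with the B/G FRET substrate at room temperature.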
% is scaled to controls: 0 for no effect and ±100 for the full control effect.

Chain of Glucocorticoid receptor (Homo sapiens) (P04150 whole entry, looked up): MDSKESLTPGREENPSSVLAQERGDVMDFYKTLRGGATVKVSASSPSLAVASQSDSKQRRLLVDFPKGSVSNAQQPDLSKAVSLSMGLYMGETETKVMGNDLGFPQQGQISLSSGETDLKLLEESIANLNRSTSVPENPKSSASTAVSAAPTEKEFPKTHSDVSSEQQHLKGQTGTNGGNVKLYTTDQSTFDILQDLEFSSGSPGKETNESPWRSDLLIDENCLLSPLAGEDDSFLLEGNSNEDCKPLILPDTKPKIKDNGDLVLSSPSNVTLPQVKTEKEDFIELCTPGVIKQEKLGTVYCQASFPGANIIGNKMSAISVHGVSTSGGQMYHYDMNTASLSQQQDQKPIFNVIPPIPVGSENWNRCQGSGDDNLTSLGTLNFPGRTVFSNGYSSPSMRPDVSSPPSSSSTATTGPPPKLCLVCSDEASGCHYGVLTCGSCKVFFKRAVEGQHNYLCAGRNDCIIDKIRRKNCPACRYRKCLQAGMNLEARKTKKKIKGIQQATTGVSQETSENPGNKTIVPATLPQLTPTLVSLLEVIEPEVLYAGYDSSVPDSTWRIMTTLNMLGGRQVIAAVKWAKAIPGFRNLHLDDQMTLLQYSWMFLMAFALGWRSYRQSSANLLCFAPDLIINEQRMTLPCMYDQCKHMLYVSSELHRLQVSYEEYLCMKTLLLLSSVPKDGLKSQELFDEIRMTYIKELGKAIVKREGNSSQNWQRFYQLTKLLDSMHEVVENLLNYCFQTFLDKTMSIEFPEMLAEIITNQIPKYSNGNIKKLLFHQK

CCCCC(CC)COC(=O)CCCCCCCCC(=O)OCC(CC)CCCC (stereo not drawn)
inactive: Potency [1] | Potency [2] | Potency [3] | Potency [4] | Potency [5] | Potency [6] | Potency [7] | Potency [8] | outcome [9] | Potency [10] | outcome [11] | outcome [12] | outcome [13] | Potency [14] | Potency [15] | outcome [16] | Potency [17] | outcome [18] | Potency [19] | Potency [20]

CC[N+]1(CC)CCC(=C(c2ccccc2)c2ccccc2)C1C (stereo not drawn)
inactive: Potency [1] | Potency [2] | Potency [3] | Potency [4] | Potency [5] | Potency [6] | Potency [7] | Potency [8] | outcome [9] | Potency [10] | outcome [11] | outcome [12] | outcome [13] | Potency [14] | Potency [15] | outcome [16] | outcome [18] | Potency [20]

C[C@@H]1C[C@H]2O[C@@]3(O[C@@H]2C(C)(C)O)[C@H](O)[C@@]2(C)[C@@H]4CC[C@H]5C(C)(C)[C@@H](O[C@@H]6OC[C@@H](O)[C@H](O)[C@H]6O)CC[C@@]56C[C@@]46CC[C@]2(C)[C@@H]13
inactive: Potency [1] | Potency [2] | Potency [3] | Potency [4] | Potency [5] | Potency [7] | Potency [8] | outcome [9] | Potency [10] | outcome [11] | outcome [12] | Potency [14] | Potency [15] | outcome [16] | Potency [17] | outcome [18]
active: Potency [6] 5.38 µM

Cc1ccccc1S(=O)(=O)O
inactive: Potency [1] | Potency [2] | Potency [3] | Potency [4] | Potency [5] | Potency [6] | Potency [8] | outcome [9] | Potency [10] | outcome [11] | outcome [12] | outcome [13] | Potency [14] | Potency [15] | outcome [16] | outcome [18]

O=[N+]([O-])c1ccc2[nH]ncc2c1
active: Potency [6] 38.5 µM
inactive: Potency [1] | Potency [2] | Potency [3] | Potency [4] | Potency [5] | Potency [7] | Potency [8] | outcome [9] | Potency [10] | outcome [11] | outcome [12] | outcome [13] | Potency [14] | Potency [15] | outcome [16] | Potency [17] | outcome [18] | Potency [19] | Potency [20]

O=C1CCC(=O)O1
inactive: Potency [1] | Potency [2] | Potency [3] | Potency [4] | Potency [5] | Potency [6] | Potency [7] | Potency [8] | Potency [10] | outcome [11] | outcome [12] | Potency [14] | Potency [15] | outcome [16] | Potency [17] | outcome [18] | Potency [19] | Potency [20]

C/C(=C(\CCOP(=O)(O)O)SC(=O)c1ccccc1)N(C=O)Cc1cnc(C)nc1N
inactive: Potency [1] | Potency [2] | Potency [3] | Potency [4] | Potency [5] | Potency [6] | fluorescence, relative to Rose Bengal [7] -0.226% [at 18.6 µM] | fluorescence, % of fluorescein control [8] -0.0371% [at 18.6 µM] | fluorescence, % of triamterene [9] -0.0569% [at 18.6 µM] | fluorescence, % of fluorescent control [10] 0.166% [at 18.6 µM] | fluorescence, % of fluorescein [11] -0.205% [at 18.6 µM] | fluorescence, % of fluorescent control [12] -0.0157% [at 18.6 µM] | activity change [13] 0.0312% [at 18.6 µM] | fluorescence, % of fluorescent control [14] -0.0062% [at 18.6 µM] | fluorescence, % of Rose Bengal [15] 0.0762% [at 18.6 µM] | fluorescence, % of fluorescent control [16] -0.035% [at 18.6 µM] | fluorescence, % of fluorescein control [17] -0.0244% [at 18.6 µM] | fluorescence, % of fluorescent control [18] -0.293% [at 18.6 µM] | Potency [20]

COc1cc2nc(N3CCN(C(=O)C4COc5ccccc5O4)CC3)nc(N)c2cc1OC (stereo not drawn)
inactive: Potency [1] | Potency [2] | Potency [3] | Potency [4] | Potency [5] | Potency [6] | Potency [7] | Potency [8] | Potency [10] | outcome [11] | outcome [12] | outcome [13] | Potency [14] | Potency [15] | outcome [16] | Potency [17]

O=C(OCCCCCCOC(=O)c1ccccc1)c1ccccc1
inactive: Potency [1] | Potency [2] | Potency [3] | Potency [4] | Potency [5] | Potency [6] | Potency [8] | outcome [9] | Potency [10] | outcome [12] | outcome [13] | Potency [15] | outcome [16] | outcome [18] | Potency [20]

CC1OC(=O)C(C)OC1=O (stereo not drawn)
inactive: Potency [1] | Potency [2] | Potency [3] | Potency [4] | Potency [5] | Potency [6] | Potency [7] | Potency [8] | outcome [9] | Potency [10] | outcome [11] | outcome [12] | outcome [13] | Potency [14] | Potency [15] | outcome [16] | Potency [17] | Potency [19] | Potency [20]

c1ccc(-c2ccccn2)nc1
inactive: Potency [1] | Potency [2] | Potency [3] | Potency [4] | Potency [5] | Potency [6] | Potency [7] | Potency [8] | outcome [9] | Potency [10] | outcome [11] | outcome [12] | outcome [13] | Potency [14] | Potency [15] | outcome [16] | Potency [17] | outcome [18] | Potency [19]

CC(CC=O)c1ccccc1 (stereo not drawn)
inactive: Potency [1] | Potency [2] | Potency [3] | Potency [4] | Potency [5] | Potency [7] | Potency [8] | outcome [9] | Potency [10] | outcome [11] | outcome [12] | outcome [13] | Potency [14] | Potency [15] | outcome [16] | Potency [17] | outcome [18]
active: Potency [6] 54.5 µM

OCCNCc1ccccc1
inactive: Potency [1] | Potency [2] | Potency [3] | Potency [4] | Potency [5] | Potency [6] | Potency [7] | Potency [8] | Potency [10] | outcome [12] | outcome [13] | Potency [15] | outcome [16] | outcome [18] | Potency [19] | Potency [20]

O=C1[C@H]2CCCC[C@H]2C(=O)N1CCCCN1CCN(c2nsc3ccccc23)CC1
inactive: Potency [1] | Potency [2] | Potency [3] | Potency [4] | Potency [5] | Potency [7] | Potency [8] | outcome [9] | Potency [10] | outcome [11] | outcome [12] | outcome [13] | Potency [14] | Potency [15] | outcome [16] | Potency [17] | outcome [18]

From PubChem BioAssay (Tox21)
